Experimental data as given in PubChem BioAssay (NCATS).
Inconclusive results are not listed. Activity calls are given as the source filed them. Calls follow the shape of the dose curve; as a rule, active = well fitted curve in the direction sought with a large enough effect; inconclusive = small, poorly fitted or top-dose-only effect, or another doubt; inactive = no such curve, though single readings can be large; an effect the other way counts as inactive or inconclusive.

Assays:
[1] = Primary fluorescence-based thiol-reactive (MSTI) qHTS assay for identification of artifact compounds. (AID 1845221); details: MSTI thiol-reactivity probe, 1 h; series mostly up to 53.8 µM;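 also: thiol-reactive compounds lower the probe fluorescence signal; nearly all actives have a fitted effect of over 65% in size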
How it was run: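 qHTS titration of compound; 4 uM MSTI, PBS pH 7.4, 2% DMSO; 1 h RT, dark; fluorescence 525/598 nm; normalized to Acetyl-MSTI and MSTI; 4-parameter Hill fit.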

[2] = tested on: Nanoluciferase (engineered Oplophorus gracilirostris luciferase); test: Primary Nanoluciferase (NLuc) qHTS assay for identification of artifact compounds. (AID 1845222); details: NLuc-conditioned medium, Nano-Glo luminescence, 5 min; series mostly up to 54.1 µM;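 also: 0% = DMSO and -100% = no enzyme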
How it was run: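 Luminescence read-out of secreted NLuc in S16 cell conditioned medium (1:55); compounds tested with 15 min RT preincubation, then Nano-Glo substrate 1:100, 5 min. % inhibition vs no-enzyme and DMSO controls, 4-parameter Hill fit.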

[3] = Primary redox qHTS assay for identification of artifact compounds. (AID 1845223); details: Amplex Red/HRP redox cycling with DTT, fluorescence; series mostly up to 53.8 µM;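 also: 0% = DMSO and 100% = reference compound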
How it was run: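 Amplex Red (25 uM) and HRP (250 mU/mL) in HBSS, with compounds for 15 min, then 250 uM DTT for 30 min, room temperature, dark. Fluorescence 525/598 nm read; normalized to DMSO and 10 uM DA3003; Hill fit.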

C[C@@H]1O[C@@H](O[C@H]2[C@H](OC(=O)[C@]34CCC(C)(C)C[C@H]3C3=CCC5[C@@]6(C)CC[C@H](O[C@@H]7O[C@H](CO[C@@H]8OC[C@H](O)[C@H](O)[C@H]8O[C@@H]8OC[C@@H](O)[C@H](O)[C@H]8O)[C@@H](O)[C@H](O)[C@H]7O)C(C)(C)C6CC[C@@]5(C)[C@]3(C)C[C@H]4O)O[C@H](CO)[C@@H](O)[C@@H]2O)[C@H](O[C@@H]2O[C@H](CO)[C@@H](O)[C@H](O)[C@H]2O)[C@H](O)[C@H]1O[C@@H]1OC[C@@H](O)[C@H](O[C@@H]2OC[C@@H](O)[C@H](O)[C@H]2O)[C@H]1O (stereo not given in full)
inactive: activity change, negative = thiol reactive [1] 385% [at 6.41 µM] | activity, negative = inhibition [2] 3.87% [at 6.45 µM] | redox activity (% of DA3003) [3] 13.7% [at 6.41 µM]

COc1cc(C2OCC3(O)C(c4ccc(O[C@@H]5O[C@H](CO)[C@@H](O)[C@H](O)[C@H]5O)c(OC)c4)OCC23O)ccc1O (stereo not given in full)
inactive: Potency [1] | Potency [2] | Potency [3]

CC[C@@H](C)[C@H](N)C(=O)N1Cc2ccccc2C1
inactive: Potency [1] | Potency [2] | Potency [3]

Cc1nnc(-c2ccc3occ(-c4ccc(S(C)=O)cc4)c3c2)o1 (stereo not given)
inactive: Potency [1] | Potency [2] | Potency [3]

C/C=C(\C)C(=O)OC[C@H]1O[C@@H](O[C@H]2[C@@H](O[C@H]3O[C@H](CO)[C@@H](O)[C@H](O)[C@H]3O[C@@H]3O[C@H](CO)[C@@H](O)[C@H](O)[C@H]3O)O[C@H](COC(=O)/C(C)=C/C)[C@@H](O)[C@@H]2O)[C@H](O)[C@@H](O)[C@@H]1O
inactive: activity change, negative = thiol reactive [1] -18.3% [at 11.5 µM] | activity, negative = inhibition [2] -0.032% [at 11.6 µM] | redox activity (% of DA3003) [3] -4.48% [at 11.5 µM]
